Hit rate of the full screen: of about 69,000 compounds, about 8,600 (12%) showed an effect of 50% or more. Shown is part of a subset that was picked to be rich in strong results.
Test system: Plasmodium berghei
Test: Screen against P. berghei liver stage (PbLuc), transformed with Luciferase, at 10uM
Type: functional, HepG2
Details: tested at 10 uM

Compound	INHIBITION [%]
c1cncc(N2CCO[C@H]3CN(CC4CCOC4)C[C@H]32)c1 (some centres undefined)	62
O=C(NCCCn1cccn1)c1nc2ccccc2[nH]1	15.7
COCCNC(=O)C(C)n1nc(-c2ccco2)cc(N)c1=O (centres undefined)	42.6
CN(C)S(=O)(=O)N1CCC(c2c(C(N)=O)sc3ccccc23)C1 (centres undefined)	-11.4
Cc1cc(NCc2cc3n(n2)CCCN(C(=O)C2CCC2)C3)nc(N)n1	80.2
CC(C)c1nccn1CCC(=O)N1CCCCC1c1ccn[nH]1 (centres undefined)	30.95
Cc1cc(N2CCC(O)(CN(C)C)C2)c2cc3c(cc2n1)OCO3 (centres undefined)	-7.02
CSCc1ccc(N2CCC(C(O)Cc3ccccc3)CC2)nc1 (centres undefined)	74.3
CNC(=O)c1ccnc(CC2COc3c(cccc3OC)C2)c1 (centres undefined)	-9.54
CCOc1cc2c(cc1CN1CCC3(CCCNC3=O)C1)CCC2 (centres undefined)	41.2
COc1ccc(F)cc1CSCC(=O)N(CCC#N)CCC#N	-28.8
Cc1ccc2oc(CN3CCC(C(=O)O)(n4ccnc4)CC3)c(C)c2c1	-23.5
Cn1nnc2c1CCN(C(=O)C1CC1)C2COCCN1CCCC1 (centres undefined)	-6.23
CC(CNC(=O)CCc1ccccn1)c1ccsc1 (centres undefined)	22.2
COc1c[nH]c(C(=O)N2CCN(c3ccc(Cl)cc3)CC2)cc1=O	13.9
O=C1NCCN1C1CCN(Cc2nc(-c3ccc(F)cc3)no2)CC1	93.6
Cc1ccsc1CNCC1CCCN1c1cccnn1 (centres undefined)	-36.25
O=C(CCc1ccco1)N1CCc2[nH]nc(COc3ccccc3)c2C1	32.7
O=C(c1ccnnc1)N1C[C@@H]2OCCN(CCN3CCCC3)[C@@H]2C1	11.9
Nc1cc2c(nn1)CCN(C(=O)c1cccnc1Oc1ccccc1)C2	-18.7
COc1ccc(OC)c(CNCc2c(C(C)C)nn(C)c2N(C)C)c1	30.08
C=C(C)CN1CCC(NC(=O)c2scnc2C)CC1	-6.44
C=C(C)COc1ccccc1C(=O)NCCc1cc(O)nc(C)n1	41.3
CN(C(=O)c1ccnn1C)[C@@H]1CCC[C@@H](Oc2ccccc2)[C@@H]1O	34
CSc1ccc(-c2nc(CN3CCC(NC(C)=O)CC3)c(C)o2)cc1	5.51
FC(F)(F)c1ccccc1CCC1CCCN(Cc2cscn2)C1 (centres undefined)	76.7
Cc1nnc(CN2CCCC2c2ccc(C(C)(C)C)cc2)o1 (centres undefined)	38.8

Compound	INHIBITION [%]
CN(C)C(=O)CCC1CCCN(Cc2ccc(-c3cccnc3)cc2)C1 (centres undefined)	29.8
CC(C)Cc1cc(NC(=O)c2ccc3[nH]nnc3c2)n(C)n1	1.45
O=c1oc(-c2ccc(F)cc2)nn1CC1CCCCO1 (centres undefined)	59.3
O=C(N1CCOCC1)N1CCc2[nH]nc(COc3cccc(Cl)c3)c2C1	67.5
CN1CCC(C(=O)N2CCC(c3ccc4c(N)n[nH]c4n3)CC2)CC1	34.75
COCc1cn(C2CCN(CCC(C)c3ccccc3)CC2)nn1 (centres undefined)	55.7
c1nc(NCc2cc3n(n2)CCN(C2CCCCC2)C3)c2nc[nH]c2n1	78.5
CC(C)n1ccc(CN2CCOC(CNc3cccnn3)C2)n1 (centres undefined)	-31.5
Cc1occc1C(=O)N1CCC2(CCN(C(=O)c3cccnc3)C2)CC1	28.5
CCN(CC(=O)Nc1cc(Cl)ccc1C)C(=O)c1ccc(=O)[nH]n1	23.2
Cc1ccccc1-n1c(C)cc(=O)[nH]c1=O	33.4
COCCN1CCCC1c1nccnc1Nc1nc(C)cs1 (centres undefined)	16.9
CC(=O)N1CCO[C@@H]2CN(S(=O)(=O)C3CC3)CC[C@@H]2C1	37.6
O=C1NCC2(CCCN(C(=O)Cn3nc4ccccc4n3)CC2)O1 (centres undefined)	4.87
O=S(=O)(NCc1ccc(S(=O)(=O)N2CCCC2)s1)c1ccc(F)cc1Cl	18.3
COc1ccc(CN2CCCC2)cc1Oc1ccc(NC(C)=O)cc1	-5.47
CS(=O)(=O)c1cncnc1C1CCCNC1 (centres undefined)	20.4
COC(=O)CNC(=O)c1cn(-c2ccccn2)c(=O)c2ccccc12	-21.4
Cc1csc(NC(=O)[C@@H]2C[C@H]3[C@H](CCN3c3ncccn3)O2)n1	-16.2
Cc1ccc(CN2CCCC3(CCN(S(=O)(=O)N(C)C)C3)C2)o1 (centres undefined)	48.3
CN(C)C(=O)c1c[nH]nc1C1CCN(S(=O)(=O)c2ccccc2)CC1	-36.4
Cc1cc(C[S+]([O-])Cc2ccccc2F)on1 (centres undefined)	10.1
Nc1nc(CCC(=O)N2CCOC(CC3CCCCC3)C2)cs1 (centres undefined)	85.1
Cc1ncc(CC(=O)N2CCC3(CCC(=O)N(CCO)C3)CC2)c(=O)[nH]1	46.1
Cc1cccc(NC2CCN(C(=O)Nc3cn[nH]c3)CC2)n1	28.8
CN1CCN(CCCN(C)S(=O)(=O)CC2CCCCC2)CC1	54.4
CN(C)c1cc(C(=O)NCCc2nnc(-c3ccco3)[nH]2)ccn1	17.4

— ChEMBL document CHEMBL4513216, “Probing the Open Global Health Chemical Diversity Library for Multistage-Active Starting Points for Next-Generation Antimalarials” (ACS Infect Dis, 2020)
